Test results: PubChem BioAssay (Tox21)
Records with an inconclusive call do not appear. Unmarked numbers belong to inactive results. Active and inactive are the calls of the source. Calls follow the shape of the dose curve; as a rule, active = well fitted cell-killing curve with a large enough effect in the repeat runs; inconclusive = weak or mixed curves; inactive = flat fitted curve, though single readings scatter.

Test: qHTS assay to identify small molecule antagonists of the estrogen related receptor (ERR) signaling pathway - cell viability counter screen (AID 1224818)
Conditions: ERR reporter cell line viability counter screen; series mostly up to 46.1 µM; viability change, negative = cytotoxic: at the top concentration
How it was run: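 Viability of ERR cells, CellTiter-Fluor fluorescence; 17.5 h compound exposure at 37 C, DMSO vehicle; 30 min reagent incubation at 37 C/5% CO2.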
% is scaled to controls: 0 for no effect and ±100 for the full control effect; potency is read from the fitted curve at half-maximal effect.

Compound	viability change, negative = cytotoxic [%]	Potency
Cn1c(=O)c2[nH]c(-c3ccccc3)nc2n(C)c1=O	4.26	–
CCCN(CC1CC1)c1nc(C)nc(Nc2c(Cl)cc(Cl)cc2Cl)c1Cl	2.99	–
O=c1c2ccccc2nc2n1CCc1c-2[nH]c2ccccc12	2.5	–
CNC(=O)[C@H]1O[C@@H](n2cnc3c(NCc4cccc(I)c4)ncnc32)[C@H](O)C1O (stereo not given in full)	-4.63	–
NCCCCC(=O)O	9.87	–
c1ccc2nc(C3=NCCN3)ccc2c1	8.08	–
COc1ccc2c(c1)CCC1C2CC[C@@]2(C)C1CC[C@@H]2NCCCCCCN1C(=O)CCC1=O (stereo not given in full)	-20.7	–
CO/N=C(\C(=O)N[C@@H]1C(=O)N2C(C(=O)O)=C(COC(C)=O)CS[C@H]12)c1csc(N)n1 (stereo in doubt)	10	–
O=C(O)C1=CCCN(CCON=C(c2ccccc2)c2ccccc2)C1	-2.83	–
CC(C)NC[C@H](O)COc1cccc2[nH]ccc12	13.7	–
Cn1cnc2c(NCc3ccccc3)nc(NCCO)nc21	1.58	–
N[C@H](CO)C(=O)O	1.56	–
Brc1c(Br)c(Br)c2n[nH]nc2c1Br	4.93	–
N=C(N)SCCN	8.05	–
CSc1ccccc1N1CCN(CCCCCC(=O)NC2CCCc3ccccc32)CC1 (stereo not given)	–	10.2 µM (active)
CCN1/C(=C/C(C)=O)Sc2ccc(OC)cc21	2.52	–
CNCCC=C1c2ccccc2CCc2ccccc21	-15.1	–
N[C@H](C(=O)O)c1cc(O)cc(O)c1	8.69	–
O=C(Nc1ccc2[nH]ncc2c1)C1CCC1	9.38	–
O=C(c1ccc2c(c1)OCCO2)N1CCCCC1	10.8	–

Compound	viability change, negative = cytotoxic [%]	Potency
NC(N)=N[C@@H](CCC(=O)O)C(=O)O	9.97	–
OC[C@H]1O[C@@H](n2cnc3c(NC4CCCCC4)ncnc32)[C@H](O)[C@@H]1O	7.64	–
COc1cc(C(O)CO)ccc1O (stereo not given)	16.3	–
CN(C)CCCC1(c2ccc(F)cc2)OCc2cc(C#N)ccc21 (stereo not given)	-7.93	–
CCN(CC)CCCCCCCCOC(=O)c1cc(OC)c(OC)c(OC)c1	-1.21	–
CCCCCCCCCCC/C=C\C(C)(C)/C=C\CCCC(=O)O	4.37	–
NCCCCCCCCCCN	3.76	–
O=c1ccn([C@@H]2O[C@H](COP(=O)(O)OP(=O)(O)O)[C@@H](O)[C@H]2O)c(=O)[nH]1	5.48	–
COC1(C2=NCCN2)COc2ccccc2O1 (stereo not given)	3.22	–
O=c1[nH]c2cc(C(F)(F)F)ccc2n1-c1cc(C(F)(F)F)ccc1O	-18.1	–
Brc1c(Br)c(Br)c2[nH]cnc2c1Br	-7.71	–
CC(=O)O[C@H]1CC2(C)[C@@H](C[C@@H](O)[C@H]3[C@@]4(C)CC[C@@H](O)[C@@H](C)[C@@H]4CC[C@@]32C)C1=C(CCC=C(C)C)C(=O)O (stereo not given in full)	9.81	–
O=C(O)c1cc(=O)cc(C(=O)O)[nH]1	9.64	–
O=C1c2c(O)cc(O)cc2OC(c2ccc(O)c(O)c2)C1O (stereo not given)	-2.58	–
CSc1nc(N)c2ncn([C@@H]3O[C@H](COP(=O)(O)OP(=O)(O)OP(=O)(O)O)C(O)[C@H]3O)c2n1 (stereo not given in full)	11.5	–
C[C@H](O)C(=O)C1=Nc2c(nc(N)[nH]c2=O)NC1	0.493	–
CC(C)NC[C@@H](O)c1ccc(O)c(O)c1	2.76	–
CNC(=O)[C@H]1O[C@@H](n2cnc3c(NCc4ccc(N)cc4)ncnc32)[C@H](O)C1O (stereo not given in full)	2.38	–
CS(=O)(=O)c1ccc(-n2nc(C(F)(F)F)cc2-c2ccc(F)cc2)cc1	-3.35	–
Cc1cccc(C)c1OCC(N)C(C)C (stereo not given)	6	–
